Screening results from PubChem BioAssay.
In the library only some 10% were active in any assay of this set; here they are far more common.
G9a inh-1 = qHTS Assay for Inhibitors of Histone Lysine Methyltransferase G9a; Potency, µM (series often up to 102 µM), hits mostly inhibitors; hit rate 8.8% among 350,000; G9a H3K9 monomethylation, AlphaScreen, 2 h; AID 504332, 2011; Histone-lysine N-methyltransferase EHMT2 (Homo sapiens), Q96KQ7; also: nearly all actives have a fitted effect of over 75% in size
Target sequence (Q96KQ7 913-1193 limits assumed): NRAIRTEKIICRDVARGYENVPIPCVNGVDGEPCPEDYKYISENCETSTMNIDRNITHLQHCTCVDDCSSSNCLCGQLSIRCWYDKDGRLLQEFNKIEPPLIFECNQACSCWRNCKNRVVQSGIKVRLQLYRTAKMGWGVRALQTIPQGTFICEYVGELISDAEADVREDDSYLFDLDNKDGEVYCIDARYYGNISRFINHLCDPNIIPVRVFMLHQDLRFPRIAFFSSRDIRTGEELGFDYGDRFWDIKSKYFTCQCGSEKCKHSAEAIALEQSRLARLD
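Signal arises when biotinylated H3K9 peptide, once monomethylated, bridges streptavidin donor and antibody-captured acceptor beads. Enzyme at 20 nM was preincubated 15 min with test compounds; peptide 500 nM and SAM 20 uM then reacted for 2 h.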
HP1b binding inh = HTS for Inhibitors of HP1-beta Chromodomain Interactions with Methylated Histone Tails | hit rate 0.56% among 390,000 | Chromobox protein homolog 1 (Homo sapiens), P83916 | AlphaScreen HP1-beta / biotin-H3K9me3 peptide binding | AID 540317, 2011 | Potency, µM (highest dose often 114 µM), actives largely listed as inhibitors; also: nearly all actives have a fitted effect of over 70% in size
Target sequence (P83916 whole entry, looked up): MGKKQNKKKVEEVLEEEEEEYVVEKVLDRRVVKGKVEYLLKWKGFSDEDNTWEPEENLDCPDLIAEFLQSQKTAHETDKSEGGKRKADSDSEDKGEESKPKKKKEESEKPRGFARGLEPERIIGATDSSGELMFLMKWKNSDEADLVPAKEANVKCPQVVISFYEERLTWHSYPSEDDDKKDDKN
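Compound inhibition of the preformed complex between 50 nM HP1-beta and 50 nM biotinylated H3K9me3 peptide was read by AlphaScreen. Buffer was PBS pH 7.4 with 0.01% Tween-20. Incubations ran 30 min at room temperature, with 10 ug/mL donor/acceptor beads.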
CtBP-E1A inh = qHTS Assay for Inhibitors of the CtBP/E1A Interaction; CtBP / adenovirus E1A interaction (AlphaScreen); AlphaScreen GST-E1A/His-CtBP binding, 1536-well; active compounds read low; activity change, % (test concentration not listed); hit rate 0.49% among 340,000; in the data active = activity change below about -65%; inconclusive = mostly about -30% to -63%
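Homogeneous bead-based format: GST-tagged E1A captured on glutathione donor beads, His-tagged CtBP on nickel acceptor beads; compounds precede bead addition by 2 h at 37 °C.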
BAZ2B inh = qHTS Assay for Inhibitors of BAZ2B. Bromodomain adjacent to zinc finger domain protein 2B (Homo sapiens), Q9UIF8. AlphaScreen BAZ2B-H3K14Ac peptide displacement. Potency, µM (top dose mostly 114 µM), hits mostly inhibitors. hit rate 4.4% among 360,000. AID 504333, 2011; also: nearly all actives have a fitted effect of over 60% in size
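Compounds, titrated to a top concentration of 110 uM, were incubated 30 min at room temperature with preformed BAZ2B/acetyl-K14 H3 peptide complex (50 nM each). Proximity signal was measured by AlphaScreen after 20 min with beads.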
JMJD2A Tudor = qHTS Assay for Inhibitors of JMJD2A-Tudor Domain; Potency, µM (titrated, usually from 114 µM), hits mostly inhibitors; AID 504339, 2011; Lysine-specific demethylase 4A (Homo sapiens), O75164; AlphaScreen JMJD2A-Tudor / H3K4me3 peptide binding; hit rate 4.4% among 390,000; also: nearly all actives have a fitted effect of over 50% in size
Six1-Eya2 blk = qHTS Assay for Inhibitors of the Six1/Eya2 Interaction | hit rate 0.56% among 360,000 | Homeobox protein SIX1 (Homo sapiens) + Protein phosphatase EYA2 (Homo sapiens), … | AID 651725, 2012 | AlphaScreen GST-Six1/His-Eya2 binding, biochemical; active compounds read low | activity change, % (no concentration beside the values); in the data active = activity change below about -65%; inconclusive = mostly about -30% to -63%
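Homogeneous AlphaScreen proximity assay pairing GST-Six1 with His-tagged Eya2 (added as 5X mix: 250 nM and 500 nM) in 50 mM Tris pH 8.0, 300 mM NaCl, 1 mM TCEP. Glutathione donor and nickel acceptor beads; 1 h, 37 °C, dark.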
G9a inh-2 = qHTS Assay for Inhibitors of Histone Lysine Methyltransferase G9a: Hit Confirmation. G9a H3K9 monomethylation, AlphaScreen, 2 h. Potency, µM, hits mostly inhibitors. shares compounds with JMJD2A Tudor. hit rate 89% among 370; also: nearly all actives have a fitted effect of over 65% in size
RGS4 inh = qHTS for Inhibitors of Regulator of G Protein Signaling(RGS) 4: Hit Validation; shares compounds with JMJD2A Tudor; RGS4 GAP activity, Transcreener GDP fluorescence polarization; Potency, µM, actives largely listed as inhibitors; hit rate 80% among 25; AID 602388, 2012
Numbers stand for hits; – = inactive; ? = inconclusive; · = not tested or not shown; [ ] = remark or other dose. Unless noted, calls follow the shape of the dose curve; as a rule, active = well fitted curve in the direction sought with a large enough effect; inconclusive = small, poorly fitted or top-dose-only effect, or another doubt; inactive = no such curve, though single readings can be large; an effect the other way counts as inactive or inconclusive.

SMILES | G9a inh-1 | HP1b binding inh | CtBP-E1A inh | BAZ2B inh | JMJD2A Tudor | Six1-Eya2 blk | G9a inh-2 | others
C/C(=N/OC(=O)c1c(-c2ccccc2Cl)noc1C)c1cnccn1 | – | – | – | – | – | – | ·
Nn1cnc2scc(-c3ccc(Cl)cc3)c2c1=O | – | – | · | – | – | – | ·
COc1ccc(S(=O)(=O)N2CCCCCC2)cc1NC(=O)CN1C(=O)CNC1=O | · | – | – | · | – | – | ·
Cc1ccc(CNS(=O)(=O)c2ccc3[nH]c4c(c3c2)CCCCC4)cc1 | – | – | · | – | – | · | ·
c1ccc(-c2ccc(N3CCCC4(CCNCC4)C3)cc2)cc1 | –[12.7 µM] | · | · | · | · | · | · | RGS4 inh=27
O=c1oc(-c2ccccc2)c(-c2ccccc2)c2ccccc12 | · | – | – | · | – | – | ·
Cn1c(SCC(=O)NC(C)(C)C)nnc1-c1cccc(NC(=O)c2ccccc2F)c1 | ? | – | – | – | ? | – | 1.4
CCN(CC)c1ccc(NC(=O)COc2ccc(C)cc2)cc1 | 1.4µM | – | ? | ? | ? | ? | 2.8
COC(=O)c1c(-c2cccs2)csc1NC(=O)COc1ccc(C(C)C)cc1 | 2.2µM | ? | · | – | – | · | 8.1
CCOc1ccc(C(=O)c2cnc3ccccc3c2N2CCN(CC)CC2)cc1 | ? | – | – | – | – | – | ?
Cc1cccc(N(C)C(=O)CCNS(=O)(=O)c2ccc3c(c2)CCN3C(=O)C2CC2)c1 | – | – | · | – | – | · | ·
O=C(NC1CCCC1)C(c1ccccc1)n1c(-c2ccc3c(c2)CCO3)nc2ccccc21 (stereo not drawn) | · | · | – | · | · | – | ·
CCN(CC)c1ccc(NC(=O)COC(=O)C23CCC(=O)N2c2ccccc2S3)cc1 (stereo not drawn) | ? | ? | – | ? | ? | – | 5
CN(C)c1ccc(NC(=O)Nc2cccc3ccccc23)cc1 | 2.8µM | – | – | ? | –[11.4 µM] | – | 1.1
O=C(NCc1cccc(F)c1)c1ccccc1NC(=O)c1nsc2ccccc12 | – | – | · | – | – | · | ·
CCN1CCN(c2ncc3c(n2)CCN(Cc2ccc(OC)c(OC)c2)C3)CC1 | –[12.7 µM] | – | · | – | – | · | ·
O=C(c1cccc(F)c1)N1CCC2(CC1)CN(c1ccc(-c3ccccc3)cc1)C2 | –[12.7 µM] | · | · | · | · | · | ·
CSc1nnc(C2CCCN2)n1C (stereo not drawn) | 2.5µM | – | – | 18µM | ? | ? | 4.5
CCOc1cc(CN2CCN(S(=O)(=O)c3ccc(C)cc3)CC2)ccc1OC | 0.89µM | ? | · | 50µM | 25µM | · | 32
COC(=O)c1cc(NC(=O)Nc2ccccc2)ccc1Cl | – | – | – | – | – | – | ·
CCOC(=O)CNC(=O)CSc1nnc(-c2ccccc2)n1Cc1ccco1 | ? | – | – | – | 45µM | – | 4.5
COc1ccc(NC(=O)C2CC(=O)n3cnnc3S2)cc1 (stereo not drawn) | ? | – | – | – | 11µM | – | 0.18
COc1ccc(-c2nc3cnc(N(C)C)nc3n(Cc3ccc(F)cc3)c2=O)cc1 | –[0.501 µM] | · | · | · | · | · | ·
O=C(Nc1cccc([N+](=O)[O-])c1)C1COc2ccccc2O1 (stereo not drawn) | – | – | · | – | – | – | ·
CC(C)n1cnc2cc(NCc3ccco3)ccc21 | ? | – | – | – | ? | – | 14
